HEK cytotox: HEK 293 cell cytotoxicity; HEK 293 viability, ATP luminescence (CellTiter-Glo), 48-72 h; AID 1345083; hit rate 6.6% among 94,000; Potency, µM (doses to about 115 µM), for the others: at the top dose activity change, negative = cytotoxicity, usual class: inhibitors; note: nearly all actives have a fitted effect of over 60% in size
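Cells seeded first (HEK 293, 250 cells/well), then compound added by pintool. Incubation ran 48 or 72 hr at 37 degree Celsius. CellTiter-Glo was added and luminescence imaged after 10 min at room temperature.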
NPR1 antag: antagonists of human natriuretic peptide receptor Npr1. P16066. Potency, µM (titrated, usually from 46.3 µM), for inactives: top-dose activity change, negative = inhibition, hits mostly inhibitors. HEK293 hNpr1 GloSensor cGMP, ANP-stimulated luminescence. AID 1347048. hit rate 1.6% among 76,000; calls by dose curve; note: nearly all actives have a fitted effect of over 60% in size
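Compound pre-incubated 30 min at room temperature on GloSensor-loaded HEK293 cells stably carrying hNpr1 and the pGS-40F cGMP biosensor. Stimulation uses hNppA at 0.1 nM final; luminescence is taken at baseline and 20 min post-agonist.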
GPT2 inh: blocks human glutamate pyruvate transaminase 2 | Recombinant GPT2, coupled pyruvate oxidase/HRP Amplex Red fluorescence | Potency, µM (top dose mostly 57.7 µM), without a hit: top-dose activity change, negative = inhibition, hits mostly inhibitors | hit rate 0.25% among 100,000; note: nearly all actives have a fitted effect of over 60% in size
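Inhibition is scored from Amplex Red fluorescence generated when pyruvate oxidase and HRP act on pyruvate released by GPT2. Reactions contain 10ng/uL enzyme, 250uM a-KG and 2mM L-alanine and run 30 min at room temperature.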
FLuc inh: Photinus pyralis luciferase inhibition | P08659 | purified P. pyralis luciferase, luminescence, biochemical | Potency, µM (titrated, usually from 115 µM), hits mostly inhibitors | hit rate 2.5% among 76,000 | AID 1347043; note: nearly all actives have a fitted effect of over 65% in size
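Inhibitors were tested against purified firefly luciferase in a biochemical, low-substrate format (both substrates at 10uM) and luminescence measured with a CCD imager.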
3T3 cytotox: cytotoxic compounds in NIH 3T3 cells; NIH 3T3 viability, CellTiter-Glo ATP luminescence, 48-72 h; Potency, µM (series often up to 96.7 µM), for inactives: at the top dose activity change, negative = cytotoxicity, actives largely listed as inhibitors; hit rate 4.3% among 94,000; note: nearly all actives have a fitted effect of over 55% in size
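ATP-dependent luminescence (CellTiter-Glo) served as the viability signal for NIH 3T3 cells treated with compound for 48 or 72 hr at 37 °C.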
* marks the source's active call; other numbers are inactive results; i = inactive; u = inconclusive; x = not tested or not shown; ! = a repeat was not active; [ ] = dose if it differs, or a comment. A selection: hits, their analogues and other compounds. The true share with any hit is near 10%. Unless noted, calls come from the whole dose curve; as a rule, active = well fitted curve in the direction sought with a large enough effect; inconclusive = small, poorly fitted or top-dose-only effect, or another doubt; inactive = no such curve, though single readings can be large; an effect the other way counts as inactive or inconclusive. % is set by controls: 0 for no effect and ±100 for the full control effect; potency is the fitted concentration of half-maximal effect.

SMILES	HEK cytotox	NPR1 antag	GPT2 inh	FLuc inh	3T3 cytotox
O=C(NCCCc1ccccc1)c1cc(-c2cc(Cl)cc(Cl)c2)c2cccn2n1	u	x	-11%	x	u
Cc1ccc(C2Cn3cnc(C(=O)N4CCC(C(=O)NCc5ccc(F)cc5)CC4)c3CO2)cc1 (stereo not given)	8%	-12%	i	35µM*	i
COc1ccc(-c2cnc3[nH]cc(CC(=O)NCc4cccnc4)c3c2)cn1	u	4%[70.6 µM]	3%[88.5 µM]	u	79µM*
COc1cccc(CN2Cc3nc(-c4cccc(NC(C)=O)c4)ccc3OCC2=O)c1	79µM*	-15%[70.6 µM]	0%[88.5 µM]	i	u
c1ccc(Nc2cc3c(cn2)CN(Cc2ccccn2)CCN3)cc1	u	-10%[70.6 µM]	-1%[88.5 µM]	i	u
CC(C)(C)c1ccc(-n2ncc3c2CCCC3NC(=O)c2c[nH]c(=O)[nH]c2=O)cc1 (stereo not given)	32µM*	8.9µM*	5%[11.5 µM]	u	u
CCN1CCC(N2CCC3(CC2)NCCc2c3[nH]c3ccc(OC)cc23)CC1	32µM*	2%	-2%	i	32µM*
COCc1nc(-c2ccc(OC3CN(C(=O)C(C)Oc4ccccc4)C3)cc2)no1 (stereo not given)	40µM*	u	2%	i	u
COc1ccc(C(=O)Nc2ccc([C@H]3OCC(=O)N(C)[C@@H]3CO)cc2)cc1	-16%[172 µM]	1%[70.6 µM]	-6%[88.5 µM]	71µM*	-19%[138 µM]
CNC(=O)c1cc(C)nc2onc(C3CCCN3C(=O)C3CCCCC3)c12 (stereo not given)	-10%	x	x	x	-28%
Nc1ncccc1CN1CCc2ncc(C(=O)NCc3ccccc3)n2CC1	u	u	i	i	u
CNC(=O)c1cccc(-c2cnc(Nc3ccncc3)c3c2CCO3)c1	u	3%[70.6 µM]	i	i	u
OC[C@@H]1CNC[C@H]1C1CCN(Cc2cccc(C(F)(F)F)c2)CC1	79µM*	7%	i	i	u
C=CCn1cc2c3c(cccc31)[C@H](CC(C)C)N[C@H](C(=O)NCc1ccccn1)C2	50µM*	-13%[70.6 µM]	4%[88.5 µM]	i	u
CC1Oc2ccc(NC(=O)c3ccc4c(c3)OCO4)cc2CN(Cc2ccccc2)C1=O (stereo not given)	20µM*	u	i	i	u
CCc1ccc(NC(=O)Cn2c(-c3cccc(Cl)c3)nc(C)c(CCO)c2=O)cc1	28µM*	0%	-11%	i	u
N#Cc1ccc(CN2CCCCCCNC(=O)[C@@H]3C[C@@H](C(=O)N4CCc5ccccc5C4)C[C@@H]32)cc1	u	-14%	1%	i	u
Cc1nn(-c2ccc(F)cc2)c(C)c1[C@@H]1C=C[C@@H](NC(=O)NC(C)C)C1	u	u	5%[88.5 µM]	63µM*	u
Cn1ncc2c(C(=O)NCCc3c[nH]c4ccccc34)cc(-c3ccc(C(F)(F)F)cc3)nc21	u	x	x	x	40µM*
CCS(=O)(=O)N1C[C@@H](C(=O)NCc2ccc(C)o2)[C@H](c2ccncc2)C1	-5%	x	i	x	-14%
CN(C)CC(=O)N1CCCC2(CNc3ncccc3[S+](=O)([O-])N2)C1 (stereo not given)	i	x	x	x	-3%
CN1CCN(c2ccc3ncc(Nc4ccc(F)cc4)n3n2)CC1	112µM*	1%[70.6 µM]	u	i	100µM*
Cc1c(-c2ccccc2F)[nH]c2ccc(CNC(=O)Cn3ccc(=O)[nH]c3=O)cc12	45µM*	-7%	i	10µM*	45µM*
CC(C(=O)NC1CC1)N1C(=O)COc2ccc(C(=O)COc3cccc(Cl)c3)cc21 (stereo not given)	u	-16%	-2%	i	u
COCCCNc1nc(-c2c(C)noc2C)cc2cc(CN(C)C)oc12	-29%[172 µM]	4%[70.6 µM]	u	i	u
O=C(C1CC1)N1CCc2nc(C3CC3)nc(-c3ccc(O)cc3)c2CC1	-21%	x	-23%	x	-12%
O=C(C1CC1)N1CCC2(CC1)CC(N(Cc1ccc(F)cc1)C1CC1)CCO2 (stereo not given)	u	15%	i	i	-27%
CCCC(C)NC(=O)C1CCCN1C(=O)c1cccc(-c2cccnc2)c1 (stereo not given)	-17%	x	x	x	-27%
COCc1cccc(-c2ccc3ncn(-c4ccc(F)cc4F)c(=O)c3n2)c1	-23%[172 µM]	4%[70.6 µM]	i	i	u
